The record followed here is PubChem BioAssay (NCATS).

The target in test [1] is Glucocorticoid receptor (Homo sapiens) (UniProt P04150). Kind of test: qHTS assay for small molecule agonists of glucocorticoid receptor signaling (AID 588532; active means well fitted curve in the direction sought with a large enough effect in the signal ratio, with a control signal flat; the % refers to the signal ratio;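 further: 100% = dexamethasone at 0.1 µM and 0% = DMSO only wells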). The settings on record: HeLa MMTV-bla, beta-lactamase ratio, agonist, 18 h; activation: stronger effect = higher value, percent of dexamethasone control, DMSO zero. In a few lines:
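Quantitative HTS using CellSensor MMTV-bla HeLa cells in charcoal/dextran-treated serum; compounds tested up to 92 uM. After 18 h at 37 C, CCF4 dye reported reporter induction.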
(In general: Quantitative high-throughput screening tests each substance at several concentrations.)

Test [2] has the same target. Kind of test: qHTS assay for small molecule antagonists of glucocorticoid receptor signaling (AID 588533; active means well fitted inhibition curve with a large enough effect in the signal ratio, with a control signal flat, not every such curve was filed as active; the % refers to the signal ratio;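 further: cells stimulated with 2 nM dexamethasone as agonist; on the % scale 0 is the no-effect control and ±100 the full control effect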). In a few lines:
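Antagonist-mode qHTS: compound titrations added to GRE-bla HeLa cells, then dexamethasone 2 nM final; 18 h, 37 C. CCF4 FRET fluorescence normalized to dexamethasone and DMSO; IC50 from Hill fit.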

Test [3] deals with Peroxisome proliferator-activated receptor delta (Homo sapiens) (UniProt Q03181). Briefly: qHTS assay for small molecule agonists of peroxisome proliferator-activated receptor delta signaling (AID 588534; calls by dose curve;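 further: 0% = DMSO basal wells and 100% = positive control agonist at 10 µM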). A digest of the protocol: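 Agonist-mode beta-lactamase reporter readout (CCF4 dye, 2 h at RT) after 18 h at 37 °C exposure to a titration; Hill-equation fitting gave EC50 and maximal response.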
Sequence of Peroxisome proliferator-activated receptor delta (Homo sapiens) (Q03181 whole entry, looked up): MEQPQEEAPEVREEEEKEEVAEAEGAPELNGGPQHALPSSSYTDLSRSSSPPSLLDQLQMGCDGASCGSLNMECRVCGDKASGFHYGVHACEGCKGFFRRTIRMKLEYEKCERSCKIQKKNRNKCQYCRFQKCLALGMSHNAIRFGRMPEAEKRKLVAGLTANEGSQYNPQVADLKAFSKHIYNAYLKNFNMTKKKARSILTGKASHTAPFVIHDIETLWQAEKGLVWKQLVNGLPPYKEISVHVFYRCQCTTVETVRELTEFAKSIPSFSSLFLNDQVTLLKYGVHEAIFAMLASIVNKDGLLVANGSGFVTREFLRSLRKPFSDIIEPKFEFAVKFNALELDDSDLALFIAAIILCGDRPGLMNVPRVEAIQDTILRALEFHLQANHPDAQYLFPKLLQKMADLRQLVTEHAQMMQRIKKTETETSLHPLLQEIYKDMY

Test [4] is described as follows: qHTS assay for small molecule antagonists of peroxisome proliferator-activated receptor delta signaling (AID 588535; active means well fitted inhibition curve with a large enough effect in the signal ratio, with a control signal flat, not every such curve was filed as active; the % refers to the signal ratio;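 on max response: cells co-treated with a PPAR-delta agonist as stimulator during compound exposure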). The following applies: HEK293T PPARd-UAS-bla, beta-lactamase FRET ratio, 18 h; 460 nm channel. A digest of the protocol:
(§1)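 Titrations were run on PPAR-delta-UAS-bla HEK293T cells in charcoal/dextran-stripped serum, incubated 18 h at 37 C. CCF4 fluorescence (460/530 nm) after 2 h RT; Hill equation yields IC50 and maximal response.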

Test [5] addresses Peroxisome proliferator-activated receptor delta (Homo sapiens) (UniProt Q03181). Described as above. A digest of the protocol: as §1
In test [6] the target is Peroxisome proliferator-activated receptor gamma (Homo sapiens) (UniProt P37231). Kind of test: qHTS assay for small molecule agonists of peroxisome proliferator-activated receptor gamma signaling (AID 588536; active means well fitted curve in the direction sought with a large enough effect in the signal ratio, with a control signal flat, not every such curve was filed as active; the % refers to the signal ratio;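 further: 0% = DMSO basal wells and 100% = rosiglitazone at 2 µM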). A digest of the protocol:
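This is an agonist-mode beta-lactamase reporter assay in HEK293 PPAR-gamma-UAS-bla cells with 1% charcoal/dextran FBS. Compound titrations ran 16 h at 37 C before CCF4 detection. EC50 and efficacy are Hill fits scaled to 2 uM rosiglitazone (100%) and DMSO basal.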

Test [7] shares this target. Briefly: qHTS assay for small molecule antagonists of peroxisome proliferator-activated receptor gamma signaling (AID 588537; active means well fitted inhibition curve with a large enough effect in the signal ratio, with a control signal flat, not every such curve was filed as active; the % refers to the signal ratio;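 further: reporter cells co-stimulated with 50 nM rosiglitazone agonist during compound treatment; % of control where 0% means no effect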). A digest of the protocol: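 Antagonist-mode β-lactamase reporter screen run as a titration series. HEK293 PPARγ-UAS-bla cells are stimulated with rosiglitazone (50 nM final) for 16 h, then CCF4 is read at 460/530 nm. Data are scaled between DMSO and rosiglitazone and fitted to the Hill equation.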

The target in test [8] is Vitamin D3 receptor (Homo sapiens) (UniProt P11473). Briefly: qHTS assay for small molecule antagonists of vitamin D receptor signaling (AID 588541; calls by dose curve;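 further: receptor activated by calcitriol during compound treatment; series mostly up to about 77 µM; on the % scale 0 is the no-effect control and ±100 the full control effect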). In a few lines: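 Antagonist-mode beta-lactamase reporter assay: HEK293T VDR-UAS-bla cells were exposed to titrated compound alongside 1-alpha,25-dihydroxyvitamin D3 at 3 nM final for 16 h. Values were normalized to the 50 nM agonist control and DMSO basal, with IC50 and efficacy from Hill equation fits.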
Sequence of Vitamin D3 receptor (Homo sapiens) (P11473 whole entry, looked up): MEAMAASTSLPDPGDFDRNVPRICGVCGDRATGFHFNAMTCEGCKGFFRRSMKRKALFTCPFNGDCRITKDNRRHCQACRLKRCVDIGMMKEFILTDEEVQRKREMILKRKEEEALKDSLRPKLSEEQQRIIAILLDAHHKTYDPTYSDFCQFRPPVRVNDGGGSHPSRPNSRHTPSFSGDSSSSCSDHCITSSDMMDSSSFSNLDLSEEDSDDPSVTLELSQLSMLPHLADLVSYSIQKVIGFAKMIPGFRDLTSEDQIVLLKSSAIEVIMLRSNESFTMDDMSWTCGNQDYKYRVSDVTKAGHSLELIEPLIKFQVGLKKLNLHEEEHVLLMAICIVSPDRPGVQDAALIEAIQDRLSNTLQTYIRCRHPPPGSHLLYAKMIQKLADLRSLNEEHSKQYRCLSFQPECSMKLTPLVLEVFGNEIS

Test [9] can be described thus: qHTS assay for small molecule agonists of retinoid X receptor alpha signaling (AID 588544; calls by dose curve;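 on activation: 0% = DMSO basal wells and 100% = reference agonist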). The following applies: HEK293T RXRa-UAS-bla, beta-lactamase reporter, 18 h; 530 nm emission.
In test [10] the target is Retinoic acid receptor RXR-alpha (Homo sapiens) (UniProt P19793). The description is as above.
Sequence of Retinoic acid receptor RXR-alpha (Homo sapiens) (P19793 whole entry, looked up): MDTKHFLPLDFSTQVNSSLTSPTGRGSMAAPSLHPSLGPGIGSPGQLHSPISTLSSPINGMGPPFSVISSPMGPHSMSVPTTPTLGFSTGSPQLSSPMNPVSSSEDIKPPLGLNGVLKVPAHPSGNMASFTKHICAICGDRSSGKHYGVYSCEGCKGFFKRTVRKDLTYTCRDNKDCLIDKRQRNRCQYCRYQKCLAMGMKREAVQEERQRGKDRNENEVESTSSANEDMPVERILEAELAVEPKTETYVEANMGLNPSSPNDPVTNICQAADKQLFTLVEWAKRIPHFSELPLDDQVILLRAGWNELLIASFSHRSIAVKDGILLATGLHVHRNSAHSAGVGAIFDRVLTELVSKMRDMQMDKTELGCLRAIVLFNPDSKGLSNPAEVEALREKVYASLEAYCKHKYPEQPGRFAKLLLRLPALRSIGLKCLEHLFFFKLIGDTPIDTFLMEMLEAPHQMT
For test [11], the target named is Thyroid hormone receptor beta (Homo sapiens) (UniProt P10828). Kind of test: qHTS assay for small molecule agonists of thyroid hormone receptor beta signaling (AID 588545; calls by dose curve;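 further: 0% = DMSO only and 100% = 10 nM T3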). A digest of the protocol:
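Stimulation of a TR-driven beta-lactamase reporter was quantified in GripTite HEK 293 cells. Compound series ran for 18 hrs; curves were normalized to T3 and DMSO controls and fitted to yield EC50.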

The target is the same in test [12]. Briefly: qHTS assay for small molecule antagonists of thyroid hormone receptor beta signaling (AID 588547; active means well fitted inhibition curve with a large enough effect in the signal ratio, with a control signal flat, not every such curve was filed as active; the % refers to the signal ratio;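 further: cells stimulated with 0.4 nM T3 agonist during compound exposure; series mostly up to about 77 µM; on the % scale 0 is the no-effect control and ±100 the full control effect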). The settings on record: TR-UAS-bla HEK293, beta-lactamase ratio, antagonist mode, 18 h. A digest of the protocol:
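Inhibition of T3-driven (0.4nM final) beta-lactamase reporter activity was measured over 0.59 nM to 92 uM compound after 18 h at 37 C. The cells were GripTite HEK293 TR-UAS-bla in charcoal/dextran-stripped serum, with CCF4 ratio read-out and IC50 from Hill fits.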

Test [13] in a line: qHTS assay for small molecule activators of the p53 signaling pathway (AID 651743; active means well fitted activation curve with a large enough effect in the signal ratio, not every such curve was filed as active; the % refers to the signal ratio; further: series mostly up to about 92 µM; % of control where 0% means no effect). The following applies: HCT-116 p53RE-bla, beta-lactamase FRET ratio, 16 h; activation: stronger effect = higher value. In a few lines:
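After 16 hours compound treatment at 37 C, HCT-116 cells stably expressing p53RE-driven beta-lactamase were loaded with LiveBLAzer B/G FRET substrate for 2 hours at room temperature. Fluorescence intensity served as the p53 activation read-out.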

Test [14] in a line: qHTS assay for small molecule activators of the nuclear factor-kappa B (NF-kB) signaling pathway (AID 651749; active means well fitted activation curve with a large enough effect in the signal ratio; the % refers to the signal ratio; further: series mostly up to about 77 µM; % of control where 0% means no effect). The settings on record: NF-kB-bla ME-180 cells, beta-lactamase FRET ratio, 16 h; activation: stronger effect = higher value. A digest of the protocol: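 Activation measured after 16 hr compound treatment at 37C, 5% CO2, of 2,000 ME-180 cells/well stably expressing an NF-kB response element–driven beta-lactamase reporter, via FRET-disruption fluorescence.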

The nature of test [15]: qHTS assay for environmental chemicals that activate the Aryl hydrocarbon Receptor (AhR) signaling pathway (AID 651777). Further: % of control where 0% means no effect; nearly all actives have a fitted effect of over 15% in size. The settings on record: 1A2-DRE human hepatoma cells, luciferase, 24 h; activation: stronger effect = higher value. A digest of the protocol:
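Quantitative HTS in stably transfected human liver-derived cells whose luciferase gene sits downstream of the CYP1A2 promoter and dioxin response element. After 24 hr exposure at 37 C, One-Glo luminescence was measured.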

For test [16], the target named is Peroxisome proliferator-activated receptor alpha (Homo sapiens) (UniProt Q07869). Kind of test: qHTS assay for small molecule agonists of the peroxisome proliferator-activated receptor alpha (PPARalpha) signaling pathway (AID 651778). Further: % of control where 0% means no effect. The following applies: PathHunter PPARalpha complementation, chemiluminescence, 6 h; max response: stronger effect = higher value. In a few lines:
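Chemiluminescence from complemented enzyme reported PPARalpha activation in cells after 6 hr of compound treatment at 37 C. The detection reagent was incubated for 60 min at room temperature, and compounds were scored as agonists.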

Test [17] is described as follows: qHTS assay for small molecule agonists of the antioxidant response element (ARE) signaling pathway measured by Nrf2-dependant transcriptional activity (AID 720636; active means well fitted curve in the direction sought with a large enough effect in the repeat runs; an effect the other way counts as inactive or inconclusive; further: % of control where 0% means no effect). In a few lines: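 Quantitative HTS format in HepG2 cells stably expressing an ARE-luciferase reporter; 16 hr compound treatment at 37 C, luciferase signal detected with ONE-Glo.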
Test [18] in a line: qHTS assay for small molecule agonists of the antioxidant response element (ARE) signaling pathway measured by Nrf2-dependant transcriptional activity - cell viability counter screen (AID 720653; active means well fitted curve in the direction sought with a large enough effect in the repeat runs; an effect the other way counts as inactive or inconclusive; further: on the % scale 0 is the no-effect control and ±100 the full control effect). The settings on record: ARE-bla HepG2 viability, CellTiter-Glo ATP luminescence, 16 h; max response: stronger effect = lower value. In a few lines: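 Cytotoxicity counter screen: intracellular ATP quantified by CellTiter-Glo luminescence in the same ARE-bla HepG2 plates, after 16 h compound exposure and a 2 h beta-lactamase substrate step.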

Test [19] in a line: qHTS assay for cell viability of HEK293 cells (AID 743288). Further: on the % scale 0 is the no-effect control and ±100 the full control effect; nearly all actives have a fitted effect of over 50% in size. The following applies: ATP luminescence (CellTiter-Glo), 18 h; max response: stronger effect = lower value. In a few lines:
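HEK293, 18 h, 37 C, ATP luminescence. Cells at 2,000/well were allowed at least 5 h to settle before dosing; CellTiter-Glo developed 30 min at RT.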

Test [20] can be described thus: qHTS assay for cell viability of the p53RE-bla HCT-116 cell line (AID 743292). Further: on the % scale 0 is the no-effect control and ±100 the full control effect; nearly all actives have a fitted effect of over 55% in size. A digest of the protocol: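 Viability of compound-treated p53RE-bla HCT-116 cells is taken from ATP-dependent luciferase luminescence. Treatment lasts 16 h at 37 C after a 5 h settling period; detection follows 30 min at room temperature.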
Test [21] addresses Nuclear receptor subfamily 1 group I member 2 (Rattus norvegicus) (UniProt Q9R1A7). Briefly: qHTS assay for small molecule activators of the rat pregnane X receptor (rPXR) signaling pathway (AID 651751; call rule not given here; further: 0% is about no effect). The settings on record: rPXR reporter cells, luciferase (One-Glo), 24 h.
Test [22] has as its target Bile acid receptor (Homo sapiens) (UniProt Q96RI1). Briefly: qHTS assay for small molecule agonists of farnesoid X receptor signaling (AID 588527; calls by dose curve;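 further: series mostly up to about 77 µM; 0% = vehicle basal and 100% = reference agonist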). The settings on record: HEK293T FXR-UAS-bla, beta-lactamase ratio, 16 h; activation: stronger effect = higher value. In a few lines:
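Agonist-mode beta-lactamase reporter in GeneBLAzer FXR-UAS-bla HEK293T cells, titration up to 92 uM, 16 h exposure at 37 C, CCF4 fluorescence. Response scaled to DMSO (0%) and 100 uM chenodeoxycholic acid (100%), then Hill-fitted for EC50 and efficacy.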

The nature of test [23]: qHTS assay for small molecule agonists of the antioxidant response element (ARE) signaling pathway (AID 651741; active means well fitted activation curve with a large enough effect in the signal ratio; the % refers to the signal ratio; further: potency means the concentration at half of the fitted maximal effect). A digest of the protocol: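 Beta-lactamase reporter under ARE control in HepG2 cells, 2,000 per well, was induced by 16 h compound treatment at 37 C. Read-out was fluorescence from LiveBLAzer B/G FRET substrate after 2 h at room temperature.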
A short description of test [24]: qHTS assay for small molecule activators of the human pregnane X receptor (PXR) signaling pathway (AID 720659; call rule not given here; further: 0% is about no effect).

Molecules are shown by their SMILES. Inconclusive results are not listed. Active and inactive are the calls of the source. Unless noted, the call rests on the fitted dose curve; in most records, active means well fitted curve in the direction sought with a large enough effect; inconclusive means small, poorly fitted or top-dose-only effect, or another doubt; inactive means no such curve, though single readings can be large; an effect the other way counts as inactive or inconclusive.

Sequence of Peroxisome proliferator-activated receptor alpha (Homo sapiens) (Q07869 whole entry, looked up): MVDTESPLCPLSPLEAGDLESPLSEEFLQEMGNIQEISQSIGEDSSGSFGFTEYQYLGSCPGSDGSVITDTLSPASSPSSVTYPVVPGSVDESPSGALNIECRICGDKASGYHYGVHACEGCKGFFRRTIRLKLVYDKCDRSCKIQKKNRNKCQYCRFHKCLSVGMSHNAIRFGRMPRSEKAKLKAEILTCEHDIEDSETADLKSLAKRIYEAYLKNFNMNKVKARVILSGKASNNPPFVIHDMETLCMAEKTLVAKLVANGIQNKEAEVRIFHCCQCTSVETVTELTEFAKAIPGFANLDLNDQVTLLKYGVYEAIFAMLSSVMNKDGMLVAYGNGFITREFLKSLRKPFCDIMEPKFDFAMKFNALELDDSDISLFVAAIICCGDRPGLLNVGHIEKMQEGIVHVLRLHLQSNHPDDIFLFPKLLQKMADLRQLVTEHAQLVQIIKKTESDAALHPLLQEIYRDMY
Sequence of Glucocorticoid receptor (Homo sapiens) (P04150 whole entry, looked up): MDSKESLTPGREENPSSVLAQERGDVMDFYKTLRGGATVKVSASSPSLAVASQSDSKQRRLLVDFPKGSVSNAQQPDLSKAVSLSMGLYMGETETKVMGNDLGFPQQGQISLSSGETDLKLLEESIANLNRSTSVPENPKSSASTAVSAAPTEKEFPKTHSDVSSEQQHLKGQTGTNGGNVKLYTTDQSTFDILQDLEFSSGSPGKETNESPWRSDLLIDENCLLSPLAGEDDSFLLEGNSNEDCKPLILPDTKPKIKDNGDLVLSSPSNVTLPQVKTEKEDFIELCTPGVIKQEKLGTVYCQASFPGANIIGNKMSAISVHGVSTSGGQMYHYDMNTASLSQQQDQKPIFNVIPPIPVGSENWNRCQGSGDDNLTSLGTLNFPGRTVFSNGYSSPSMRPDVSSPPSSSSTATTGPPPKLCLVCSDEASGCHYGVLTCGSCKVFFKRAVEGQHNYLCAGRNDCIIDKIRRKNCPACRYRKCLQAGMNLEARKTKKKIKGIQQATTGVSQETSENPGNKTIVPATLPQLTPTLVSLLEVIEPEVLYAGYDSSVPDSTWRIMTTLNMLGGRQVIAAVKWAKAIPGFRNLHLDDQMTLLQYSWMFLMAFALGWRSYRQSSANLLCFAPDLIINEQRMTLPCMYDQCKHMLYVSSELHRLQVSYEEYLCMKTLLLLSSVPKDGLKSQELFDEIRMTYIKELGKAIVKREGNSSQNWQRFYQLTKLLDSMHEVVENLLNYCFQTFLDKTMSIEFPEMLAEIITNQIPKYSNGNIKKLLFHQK
Sequence of Thyroid hormone receptor beta (Homo sapiens) (P10828 whole entry, looked up): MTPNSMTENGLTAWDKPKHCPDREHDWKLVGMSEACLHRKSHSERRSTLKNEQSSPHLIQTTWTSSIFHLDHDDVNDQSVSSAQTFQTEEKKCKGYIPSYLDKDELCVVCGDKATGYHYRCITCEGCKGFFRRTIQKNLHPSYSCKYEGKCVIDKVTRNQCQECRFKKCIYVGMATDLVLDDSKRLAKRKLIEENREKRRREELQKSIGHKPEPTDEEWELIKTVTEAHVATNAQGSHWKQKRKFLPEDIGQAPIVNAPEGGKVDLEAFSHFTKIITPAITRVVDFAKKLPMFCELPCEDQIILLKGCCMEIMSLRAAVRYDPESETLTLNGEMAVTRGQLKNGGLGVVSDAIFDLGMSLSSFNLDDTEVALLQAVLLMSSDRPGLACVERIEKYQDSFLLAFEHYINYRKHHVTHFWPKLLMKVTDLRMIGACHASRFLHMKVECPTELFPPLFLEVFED
Sequence of Peroxisome proliferator-activated receptor gamma (Homo sapiens) (P37231 whole entry, looked up): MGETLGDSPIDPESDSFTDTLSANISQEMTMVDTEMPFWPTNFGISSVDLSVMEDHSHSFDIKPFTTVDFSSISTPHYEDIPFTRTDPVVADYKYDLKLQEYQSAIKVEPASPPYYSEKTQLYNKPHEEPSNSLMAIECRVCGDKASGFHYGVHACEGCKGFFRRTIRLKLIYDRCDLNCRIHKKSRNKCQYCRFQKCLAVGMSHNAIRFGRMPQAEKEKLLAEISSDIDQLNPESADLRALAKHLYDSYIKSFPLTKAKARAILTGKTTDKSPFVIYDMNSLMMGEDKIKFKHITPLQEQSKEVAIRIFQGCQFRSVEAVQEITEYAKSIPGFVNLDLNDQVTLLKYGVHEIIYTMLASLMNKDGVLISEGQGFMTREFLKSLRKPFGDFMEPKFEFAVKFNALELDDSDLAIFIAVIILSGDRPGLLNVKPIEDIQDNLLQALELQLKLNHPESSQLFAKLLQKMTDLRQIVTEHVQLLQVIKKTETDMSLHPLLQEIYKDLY
Sequence of Nuclear receptor subfamily 1 group I member 2 (Rattus norvegicus) (Q9R1A7 whole entry, looked up): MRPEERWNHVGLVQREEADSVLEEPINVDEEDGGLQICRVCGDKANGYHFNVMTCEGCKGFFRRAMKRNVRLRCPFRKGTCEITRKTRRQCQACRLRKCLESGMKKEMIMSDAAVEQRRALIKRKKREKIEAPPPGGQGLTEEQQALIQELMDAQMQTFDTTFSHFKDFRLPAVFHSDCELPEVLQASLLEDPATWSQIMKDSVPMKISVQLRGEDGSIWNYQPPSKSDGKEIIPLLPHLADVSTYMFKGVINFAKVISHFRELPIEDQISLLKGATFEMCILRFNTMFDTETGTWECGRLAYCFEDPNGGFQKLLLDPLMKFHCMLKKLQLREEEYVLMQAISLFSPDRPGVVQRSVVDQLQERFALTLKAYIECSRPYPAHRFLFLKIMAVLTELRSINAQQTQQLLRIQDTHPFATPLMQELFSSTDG
Sequence of Bile acid receptor (Homo sapiens) (Q96RI1 whole entry, looked up): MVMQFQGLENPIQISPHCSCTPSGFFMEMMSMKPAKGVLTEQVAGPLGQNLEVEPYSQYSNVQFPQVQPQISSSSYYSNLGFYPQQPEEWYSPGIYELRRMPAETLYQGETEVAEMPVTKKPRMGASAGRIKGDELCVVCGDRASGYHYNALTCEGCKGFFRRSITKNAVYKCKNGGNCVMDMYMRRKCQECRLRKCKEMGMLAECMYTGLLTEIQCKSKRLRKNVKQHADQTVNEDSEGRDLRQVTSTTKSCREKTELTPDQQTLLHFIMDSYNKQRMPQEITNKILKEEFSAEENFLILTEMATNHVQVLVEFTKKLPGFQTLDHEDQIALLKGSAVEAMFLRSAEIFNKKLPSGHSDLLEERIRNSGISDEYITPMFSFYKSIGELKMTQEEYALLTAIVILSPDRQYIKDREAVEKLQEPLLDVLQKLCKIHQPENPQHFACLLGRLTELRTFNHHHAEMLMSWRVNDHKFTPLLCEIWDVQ

`C1=Cc2cccc3cccc1c23`: the activation in test [1] is -9.46% (inactive); in test [13], -6.25% (inactive); in test [14], 0.838% (inactive); in [15] it was 0.26% (inactive). Further, the Potency entry in test [2], in test [5], in test [6], in [7], in [8] and in test [10] was “inactive” throughout. Further, the Potency entry in test [11], in test [17] and in [20] was “inactive” in each case. In addition, the outcome in test [3] was inactive. For the same compound, the max response in test [4] was -1.47%; in test [9], -12.5%; in test [16], 3.92% (inactive); in test [18] it was -6.24% (inactive); in test [19] it was -13.5% (inactive); in test [21] it was 3.17% (inactive). For the same compound, the activity change % (negative = inhibition) in test [12] was 1.99% (inactive).

As for `CC(C)(C)c1ccc(CSc2cnn(C(C)(C)C)c(=O)c2Cl)cc1`, the activation in test [22] is 6.79% (inactive); in test [15] it was -3.11% (inactive). Further, in test [23], the Potency is 96.9 nM (active). Moreover, the max response in [16] was -6% (inactive). Moreover, the Potency entry in test [17] and in [20] was “inactive” in each case. Further, in test [24], the compound was called inactive.
